Results taken from PubChem BioAssay AID1053124 (Broad Institute, 2014).
Results with a measured potency or affinity are listed apart. Activity calls are given as the source filed them.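 The calls were made as follows: active = cell killing whose fitted half-effect concentration is at most twice the top valid dose tested; inconclusive = flat curve with 30 to 70% killing, or a poor fit; inactive = effect in the rising direction, plus the rest.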

Experiment: A549 cell cytotoxicity, dose response, cytotoxicity control, ATP luminescence, cherry-pick, set 2 (AID 1053124)
Conditions: A549 viability, ATP luminescence (CellTiter-Glo), 72 h; series mostly up to 26 µM

Structure (SMILES)	outcome
CC12CC(c3ccccc3O1)C(C(=O)OCc1ccccc1)C(=O)N2 (stereo not drawn)	inactive
N#CC1=C(N)Oc2cc(O)ccc2C1c1ccc2c(c1)OCO2 (stereo not drawn)	inactive
CC(C)OP(=O)(O)NC(=O)c1ccccc1	inactive
